Our source for the Percent Effect values is ChEMBL document CHEMBL3988442, “University of Dundee, Small-Polar-MMV Screening Library” (2021).

Experiment [1] deals with T1, Aspartate--tRNA(Asp/Asn) ligase (Mycobacterium tuberculosis (strain ATCC 25618 / H37Rv)) (UniProt P9WFW3).
T1 sequence (whole entry): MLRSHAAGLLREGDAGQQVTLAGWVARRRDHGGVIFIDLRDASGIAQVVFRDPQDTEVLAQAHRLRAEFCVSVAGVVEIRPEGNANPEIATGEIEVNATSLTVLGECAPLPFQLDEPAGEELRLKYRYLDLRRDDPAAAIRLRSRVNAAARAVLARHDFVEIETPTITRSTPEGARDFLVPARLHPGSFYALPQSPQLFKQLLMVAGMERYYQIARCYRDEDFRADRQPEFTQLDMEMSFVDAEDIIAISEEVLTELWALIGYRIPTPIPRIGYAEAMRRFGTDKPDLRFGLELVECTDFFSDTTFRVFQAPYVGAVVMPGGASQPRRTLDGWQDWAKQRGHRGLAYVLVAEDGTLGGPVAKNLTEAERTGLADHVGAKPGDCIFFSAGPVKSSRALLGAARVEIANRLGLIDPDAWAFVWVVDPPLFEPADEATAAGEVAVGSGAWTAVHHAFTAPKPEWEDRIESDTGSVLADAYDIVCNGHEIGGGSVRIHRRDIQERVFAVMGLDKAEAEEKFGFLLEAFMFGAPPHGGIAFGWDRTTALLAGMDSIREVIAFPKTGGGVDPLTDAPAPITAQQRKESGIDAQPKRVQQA
The experiment in a line: Assay for Asp RNA synthetase-1 from Mycobacterium tuberculosis. It is filed as functional. The arrangement: scale not given: direction of the effect not stated beside the values. The following applies: 30 µM.

The target of experiment [2] is Shiga toxin 2 (Escherichia coli O157:H7) (UniProt P09385+P09386). The experiment in a line: E. coli 0.157:H7 Shiga Toxin SOP - stx2 screening assay. Type of experiment: functional. The arrangement: scale not given: direction of the effect not stated beside the values. As to conditions: 30 µM.

`COCC(c1cccc(C(F)(F)F)c1)N(C)C(=O)c1cc(C)n[nH]1` (stereo not drawn): the Percent Effect in experiment [1] is 1.86%; in experiment [2], 24.9%.
Turning to `O=C(c1cccn1Cc1cccs1)N1CCN(C(=O)C2CC2)CC1`, the Percent Effect in experiment [1] was 4.89%; in experiment [2], -4.84%.
The matching figures for `CC(NC(=O)Nc1cc(F)ccc1N1CCCCC1)c1nncn1C` (stereo not drawn): -3.23% and 20.1%.
For the compound `CCS(=O)(=O)N1CCc2c(cccc2NC(=O)NCCOC)C1`, the Percent Effect in experiment [1] is 5.42%; in experiment [2], 6.78%.
Turning to `Cc1ncc2c(n1)CN(Cc1noc(C3CC3)n1)CC2`, the Percent Effect in experiment [1] was 0.182%; in experiment [2], -46.9%.
Taken in the same sequence, the figures for `CCn1ccnc1CN1CCN(CC(O)Cn2cccn2)CC1` (stereo not drawn) were -1.83% and -31.5%.
Turning to `CCc1c(C)nc2n(c1=O)CC(C(=O)Nc1nccs1)CS2` (stereo not drawn), the Percent Effect was -3.8% in experiment [1] and -29.4% in experiment [2].
As to `CCCC(Nc1c(C#N)c(=O)n(C)c(=O)n1C)c1ccc(F)cc1F` (stereo not drawn), the Percent Effect is -3.88% in experiment [1] and 4.48% in experiment [2].
The matching figures for `CCN(C)c1ncnc2c1CCN(Cc1csc(C)n1)CC2`: -3.19% and -3.16%.
As for `O=C(CCc1cscn1)N1CCCC(n2ccnc2)C1` (stereo not drawn), the Percent Effect in experiment [1] is -3.19%; in experiment [2], -12.2%.
As to `CCCn1[nH]cc/c1=N\C(=O)CN1CCCC1c1c(C)nn(C)c1C` (stereo not drawn), the Percent Effect in experiment [1] was -0.979%; in experiment [2], -11%.
For the compound `CCCNC(=O)C1CCN(Cc2csc(C(C)(C)C)n2)CC1`, the Percent Effect in experiment [1] was -0.628%; in experiment [2] it was 7.25%.
As to `OC(COCc1cccs1)CN1CCC(c2ccn[nH]2)CC1` (stereo not drawn), the figures for the Percent Effect in experiment [1] and in experiment [2] were 1.71% and -8.34%, respectively.
With `CN(C)CC(=O)N1CCOC2(CCCN(c3ncccc3F)C2)C1` (stereo not drawn), the Percent Effect in experiment [1] was 1.93%; in experiment [2], -5.68%.
Taken in the same sequence, the figures for `CCc1nc2n(n1)CC(NCc1ccnc(-c3ccccc3)n1)CC2` (stereo not drawn) were -7.45% and 5.5%.
`Cc1ccc(CN2CC[C@H]3[C@@H]2CCC(=O)N3CCN2CCCC2)s1`: the Percent Effect was 2.78% in experiment [1] and -33.4% in experiment [2].
The matching figures for `Cc1ncsc1C(=O)NC1CCN(CC(=O)N(C)C(C)(C)C#N)CC1`: -2.42% and 25.4%.
Regarding `c1cnnc(N2CCCC(NCc3nnc(-c4ccco4)o3)C2)c1` (stereo not drawn), the values for the Percent Effect in experiment [1] and in experiment [2] were -0.7% and -79.7%, respectively.
As for `COc1nc2c(cc1C(=O)N1C[C@H](N)C[C@H]1C(=O)NC(C)C)CCC2`, the Percent Effect is -4.9% in experiment [1] and 12.5% in experiment [2].
The matching figures for `Cc1nc(C2CCCN2Cc2nc(C)c(C)o2)no1` (stereo not drawn): -0.728% and 7.48%.
On to `O=C(O)C1CCCCN1C(=O)c1cccc(C(F)(F)F)c1` (stereo not drawn), for which the Percent Effect in experiment [1] is -1.94%; in experiment [2], 33.5%.
For the compound `Cc1ccc(OCCC(=O)NC2CCc3nc(C)cn3C2)cc1` (stereo not drawn), the Percent Effect in experiment [1] is 3.86%; in experiment [2], -17.6%.
Taken in the same sequence, the figures for `Cc1n[nH]c(C)c1C1CCCN1C(=O)NCCSC(C)(C)C` (stereo not drawn) were 3.45% and -9.79%.
Take `Cc1nc(-c2nnc[nH]2)sc1C(=O)N(Cc1cccnc1)C1CC1`: the Percent Effect was -2.72% in experiment [1] and 7.27% in experiment [2].
As for `CCN(Cc1nc(C(C)C)no1)Cc1cccs1`, the Percent Effect in experiment [1] is 0.386%; in experiment [2], -23.8%.
Take `CS(=O)(=O)N[C@@H]1CN(C(=O)c2ccccn2)[C@@H]2CCCO[C@@H]21`: the Percent Effect was -4.14% in experiment [1] and 3.94% in experiment [2].
For the compound `CN1CCN(Cc2cn3c(n2)CN(Cc2cccnc2)CC3)CC1`, the figures for the Percent Effect in experiment [1] and in experiment [2] were 1.94% and -10.7%, respectively.
With `O=C(NCCNCC1CNc2ccnn2C1)c1ccc(F)cc1` (stereo not drawn), the Percent Effect is -3.94% in experiment [1] and -25.2% in experiment [2].
On to `CCNc1cc2c(nn1)CCN(C(=O)CC1CCCCC1)C2`, for which the Percent Effect in experiment [1] was -7.97%; in experiment [2] it was -4.17%.
